Compound activity deposited in PubChem BioAssay by several laboratories.
This is one part of a sample in which hits are shown more often than they occur.
Bead autofluor = flagged as autofluorescent in microsphere protease counterscreen; compound autofluorescence counterscreen, microsphere flow cytometry; active compounds read high; 360,000 tested, 3.1% active; fluorescence intensity (concentration not given with the values); AID 624483; in the data active = fluorescence intensity above about 16000; inconclusive = no clear call, values can overlap the other calls
TcdB inh = blocks C. difficile toxin B glycohydrolase activity; inhibition, % at 9.99 µM; 350,000 tested, 0.24% active; AID 652162; TcdB glycohydrolase enzymatic assay, plate reader; P18177; in the data active = inhibition above about 10%
BoNT F protease = blocks Botulinum neurotoxin F light chain protease; Multiplex microsphere protease cleavage assay, flow cytometry; inhibition, % at 10 µM; 360,000 tested, 0.22% active; AID 588497; in the data active = inhibition above about 35%, passing the limit was not always enough; inconclusive = no clear call, values can overlap the other calls; also: plate controls were buffer without enzyme for full effect and enzyme alone for no effect
BoNT A protease = BoNT A light chain protease inhibition. inhibition, % at 10 µM. 360,000 tested, 0.17% active. AID 588499. multiplex microsphere protease substrate cleavage, flow cytometry; also: plate controls were buffer without enzyme for full effect and enzyme alone for no effect
Anthrax LF prot = blocks Bacillus anthracis lethal factor protease; AID 588501; inhibition, % at 10 µM; 360,000 tested, 0.12% active; multiplex microsphere protease cleavage assay, LF; also: plate controls were buffer without enzyme for full effect and enzyme alone for no effect
* marks the source's active call; other numbers are inactive results; u = inconclusive; x = not tested or not shown. Rule as the data show it, unless noted: active = inhibition above about 30%; inconclusive = no clear call, values can overlap the other calls; inactive = below that.

SMILES	Bead autofluor	TcdB inh	BoNT F protease	BoNT A protease	Anthrax LF prot
Cc1cc(C)n(-c2nnc(NC(C)(C)C)nn2)n1	2650	x	-1	1	-2
Cc1cc(C)cc(NC(=O)CSc2nnc(-c3ccccc3Br)o2)c1	21943*	x	1	1	-2
O=C(C[C@H]1C=C[C@@H](NC(=O)c2ccc3c(c2)OCO3)[C@@H](CO)O1)NCc1ccc(F)cc1	x	-1	x	x	x
CCOC(=O)C(Oc1ccc2c(-c3ccccc3)cc(=O)oc2c1C)c1ccccc1 (stereo unspecified)	2216	0	-3	0	-1
CCOc1ccc(C2CC(c3ccccc3)Nc3nc(N)nn32)cc1 (stereo unspecified)	18914*	x	5	u	3
O=C(CN1C(=O)c2ccccc2S1(=O)=O)N1CCOCC1	20391*	1	9	10	-8
C[C@H](CO)N1C[C@H](C)[C@H](CN(C)CC2CCCCC2)Oc2c(NC(=O)NC3CCCCC3)cccc2C1=O	x	1	x	x	x
Cc1ccccc1N1C(=O)CC(=O)NC1=O	21951*	x	-8	-7	1
C[C@@H]1CN([C@H](C)CO)C(=O)c2cc(NC(=O)CCC(F)(F)F)ccc2O[C@@H](C)CCCCO[C@@H]1CN(C)C(=O)c1ccccc1	x	0	x	x	x
CC(=O)Nc1n[nH]c(=S)s1	2870	18*	14	0	-3
CCN1C(=O)C(=Cc2ccc(C)s2)C(=O)N(CC)C1=S	3018	0	7	69*	28
C=CCOc1c(Br)cc(C2NC(=O)NC(C)=C2C(C)=O)cc1OCC (stereo unspecified)	22042*	x	1	3	-2
C[C@@H]1CN([C@@H](C)CO)C(=O)Cc2cc(NC(=O)Nc3ccc4c(c3)OCO4)ccc2O[C@H]1CN(C)C(=O)Nc1ccc2c(c1)OCO2	x	-1	x	x	x
CC(=O)c1ccc(NC(=O)CSc2nnc(NC(=O)CN3CCOCC3)s2)cc1	5339	x	-4	0	-3
CC(=O)Nc1ccc(NC(=O)Cc2ccc(S(=O)(=O)N3CCCCC3)cc2)cc1	6425	13*	6	-2	2
COc1ccc(CN(C)C[C@@H]2Oc3ccc(NC(=O)NC4CCCCC4)cc3CC(=O)N([C@H](C)CO)C[C@@H]2C)cc1	x	4	x	x	x
COn1c(-c2ccc(Cl)cc2)nc2ccc(Cl)cc21	23040*	x	-1	0	-2
Cc1ccc(C2(CC(=O)N3CCCC3)CCOC(C(C)C)C2)cc1 (stereo unspecified)	5863	x	-2	0	4
COc1ccc(N2C(=O)CC(N3CCC(c4nc5ccccc5[nH]4)CC3)C2=O)cc1 (stereo unspecified)	22767*	x	-3	u	-2
Oc1ccccc1-c1nc2ccccc2nc1-c1ccccc1	5138	0	1	0	-4
O=C(Nc1ccccc1)c1ccc(OC(=O)c2cc3ccccc3o2)cc1	21900*	x	4	2	2
Cc1ccc(OCc2nnc(SCC(N)=O)n2N)cc1	5445	2	3	1	3
COCCn1nnnc1CN1CCC(NC(=O)c2ccc(Br)cc2)CC1	3728	x	-2	0	-3
COC(=O)C1C(=O)C2=C(CC1C)NC(C)=C(C(=O)OCc1ccc(OC)cc1)C2c1ccc(C)o1 (stereo unspecified)	3152	x	-17	0	-2
CCOc1ccc(C(=O)N2CCCC2)cc1OC	21510*	x	-2	-2	-3
SMILES	Bead autofluor	TcdB inh	BoNT F protease	BoNT A protease	Anthrax LF prot
c1ccc(Cc2nn3c(Cn4nnc5ccccc54)nnc3s2)cc1	22542*	x	-1	u	-1
CCOCCCNS(=O)(=O)c1ccccc1	20142*	x	6	5	-5
COc1ccc(-c2noc(-c3cccs3)n2)cc1OC	5912	1	1	0	-1
CC(C)(C)c1csc(NC(=O)CSc2nc3ccccc3c(=O)[nH]2)n1	19081*	x	4	u	-1
COc1ccc(NC(=O)N(C)C[C@H]2Oc3ccc(NS(=O)(=O)c4c(C)noc4C)cc3CC(=O)N([C@@H](C)CO)C[C@H]2C)cc1	x	-1	x	x	x
CCNC(=O)C[C@@H]1CC[C@H](NC(=O)C2CCC2)[C@H](CO)O1	x	0	x	x	x
O=C(c1ccc([N+](=O)[O-])cc1)N1CCC(Cc2ccccc2)CC1	4909	1	2	1	-7
CC1Cc2ccccc2N1C(=O)CSc1nnc(-c2ccccc2)c(-c2ccccc2)n1 (stereo unspecified)	16388*	x	u	u	u
CC1(C)CC(=O)C2=C(C1)NC(Nc1nc3ccccc3o1)=NC2c1ccccn1 (stereo unspecified)	3247	1	-4	0	-2
Cc1cc(C)n(C(=O)c2ccc(Cn3nc(C)c(Br)c3C)o2)n1	23364*	x	-4	0	-2
CC(C)NC(=O)Nc1cccc2c1O[C@@H](CN(C)C(=O)NC1CCCCC1)[C@@H](C)CN([C@H](C)CO)C2=O	x	1	x	x	x
CSc1nc2ccc(Cl)cc2[nH]1	20323*	x	9	5	-9
C[C@@H]1CN([C@@H](C)CO)C(=O)c2cc(NC(=O)NC3CCCCC3)ccc2O[C@@H](C)CCCCO[C@H]1CN(C)C(=O)CCC(F)(F)F	x	0	x	x	x
COC(=O)C1CCN(C(=O)c2ccc(NC(C)=O)cc2)CC1	22006*	x	-4	-3	-1
Cc1ccc(-n2c(SCC(N)=O)nnc2-c2ccc(S(=O)(=O)N3CCCCC3)cc2)c(C)c1	16453*	x	0	1	-1
CC(=O)Nc1ccc(NC(=O)COC(=O)c2c(C)nn(-c3ccccc3)c2C)cc1	2061	0	0	0	-2
CCC(C)[C@H](N)c1nnc(SCC(=O)c2ccc(Cl)cc2)o1 (stereo partly specified)	19418*	x	1	5	0
CC(C)c1nc(=S)n(-c2ccccc2)[nH]1	2470	x	-3	0	-2
CC(=O)N(c1ccccc1C)S(=O)(=O)c1ccc(Cl)cc1	4582	11*	-6	0	-7
C[C@@H]1CN([C@@H](C)CO)C(=O)c2cc(NS(=O)(=O)c3ccccc3)ccc2O[C@@H](C)CCCCO[C@@H]1CN(C)C(=O)CCC(F)(F)F	x	-1	x	x	x
O=C(C[C@@H]1CC[C@H]2[C@@H](COC[C@@H](O)CN2C(=O)c2ccncc2)O1)NCc1ccc(-c2ccccc2)cc1	x	1	x	x	x
OC[C@H]1[C@H](c2ccc(C#Cc3ccccc3)cc2)[C@H]2CN(Cc3cncnc3)CCCCN21	x	0	x	x	x
COC(=O)C[C@H]1CC[C@@H]2[C@@H](COc3ccc(NC(=O)C4CCOCC4)cc3C(=O)N2C)O1	x	1	x	x	x
Nc1c(-c2cccs2)nc2ccccn12	5438	1	-2	0	-1
O=C(CSc1ncn[nH]1)Nc1ccccc1-c1ccccc1	6683	x	8	3	11
O=C(C[C@@H]1C[C@H]2c3cc(NC(=O)c4cccnc4)ccc3O[C@H]2[C@H](CO)O1)NC1CCCC1	x	0	x	x	x
COc1ccc(/C=C2\SC(=O)N(CC(=O)NCCC(C)C)C2=O)cc1OC	3482	0	43*	4	-2
O=C(O)C[C@H]1C[C@@H]2c3cc(NC(=O)NC4CCCC4)ccc3O[C@@H]2[C@H](CO)O1	x	0	x	x	x
CN(C)Cc1c(C(=O)N/N=C/c2ccncc2)nnn1-c1nonc1N	3978	2	42*	2	13
Cc1ccccc1NC(=O)Cc1nc(CSc2nnc(C3CCCCC3)n2N)cs1	22506*	x	0	1	-1
